In PubChem BioAssay (Tox21):
A number with no mark means an inactive call. Results filed as inconclusive are left out. Entries that show only a call come without a potency. Active and inactive are the calls of the source. Unless noted, calls come from the whole dose curve; as a rule, active = well fitted curve in the direction sought with a large enough effect in the repeat runs; inconclusive = weak or mixed curves; inactive = no such curve, though single readings can be large; an effect the other way counts as inactive or inconclusive.

Experiments:
[1] = qHTS assay for small molecules that induce genotoxicity in human embryonic kidney cells expressing luciferase-tagged ATAD5 (AID 651632); note: nearly all actives have a fitted effect of over 15% in size; note: potency is the fitted concentration of half-maximal effect
Summary of the method: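 Reporter cells (HEK293T) express luciferase-tagged ATAD5, a protein that accumulates after DNA damage. Treat 16 hr at 37C/5% CO2, add Amplite, wait 30 min at RT, and read luminescence.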

[2] = qHTS assay for small molecule agonists of the p53 signaling pathway - cell viability (AID 651633; calls by dose curve;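 note: p53RE-bla HCT reporter cells with a stable beta-lactamase p53 reporter; series mostly up to about 83 µM; nearly all actives have a fitted effect of over 30% in size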)
Summary of the method: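 p53RE-bla cells were treated with compound for 16 hours at 37 C. Cytotoxicity was then measured as CellTiter-Glo luminescence after 30 min at room temperature.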

[3] = qHTS assay for small molecules that induce genotoxicity in human embryonic kidney cells expressing luciferase-tagged ATAD5 - cell viability (AID 651634; calls by dose curve; note: nearly all actives have a fitted effect of over 25% in size; note: potency is the fitted concentration of half-maximal effect)
Summary of the method: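 Seeding of 2,000 HEK293T ATAD5-luciferase cells per well preceded pin-tool compound transfer. Plates sat 15.5 hr at 37C under 5% CO2, then fluorescence was read after 30 min with CellTiter-Fluor.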

[4] = qHTS assay for small molecule disruptors of the mitochondrial membrane potential - cell viability (AID 720634; calls by dose curve;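 note: human HepG2 liver cancer cells; series mostly up to about 83 µM; nearly all actives have a fitted effect of over 20% in size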)
Summary of the method: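 Measuring cytotoxicity alongside mitochondrial potential, the screen quantified ATP by luminescence in HepG2 cells after 1 hr compound incubation and a 30 min room-temperature CellTiter-Glo step.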

[5] = qHTS assay to test for compound auto fluorescence at 590 nm (red) in HepG2 cells (AID 720674)
Summary of the method: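 Seeding: 2,000 HepG2 cells/well, MEM/10% FBS, overnight 37 C. Dosing: compound vs DMSO. Incubation: 1 hr, 37 C, 5% CO2. Read: fluorescence 540 ex/590 em, Rose Bengal sodium as red reference.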

[6] = qHTS assay to test for compound auto fluorescence at 535 nm (green) in HepG2 cells (AID 720675)
[7] = qHTS assay to test for compound auto fluorescence at 460 nm (blue) in HEK293 cells (AID 720678)
Summary of the method: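 After cell attachment (4-5 hr, 37C), compounds were pinned onto HEK293 monolayers in 10% dialyzed FBS medium. The blue channel (405/460 nm) was read following overnight culture. Equivalency was calculated against triamterene.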

[8] = qHTS assay to test for compound auto fluorescence at 590 nm (red) in HEK293 cells (AID 720679)
Summary of the method: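 Plates of HEK293 cells (10% dialyzed FBS) are treated with 23 nL compound or DMSO vehicle after a 4-5 hr attachment period, incubated overnight at 37C, and read for red fluorescence at 540/590nm.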

[9] = qHTS assay for small molecule disruptors of the mitochondrial membrane potential (AID 720635); note: potency is the fitted concentration of half-maximal effect
Summary of the method: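 HepG2 cells exposed to compound 1 hr at 37C, then Mito-MPS dye 30 min. Ratio read of aggregate (540/590 nm) versus monomer (490/535 nm) fluorescence.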

SMILES	Potency [1]	Potency [2]	Potency [3]	Potency [4]	outcome [5]	outcome [6]	Potency [7]	outcome [8]	Potency [9]	fluorescence, relative to Rose Bengal [5]	fluorescence, % of fluorescein control [6]	fluorescence, % of triamterene [7]	fluorescence, % of fluorescent control [8]
c1ccc(CCCc2ccccn2)cc1	inactive	inactive	inactive	inactive	inactive	inactive	inactive	inactive					
CCCCCCCCCCCCCCC	inactive	inactive	inactive	inactive	inactive	inactive	inactive	inactive	inactive				
CC(C)c1ccc2oc3nc(N)c(C(=O)O)cc3c(=O)c2c1	4.73 µM (active)	inactive	inactive	inactive	inactive	inactive	inactive	inactive					
CC(C)c1cccc(C(C)C)c1N	inactive	inactive	inactive	inactive	inactive	inactive	inactive		inactive				
NCC[C@H](O)C(=O)N[C@@H]1C[C@H](N)[C@@H](O[C@H]2O[C@H](CN)[C@@H](O)[C@H](O)[C@H]2O)[C@H](O)[C@H]1O[C@H]1O[C@H](CO)[C@@H](O)[C@H](N)[C@H]1O	inactive	inactive	inactive	inactive	inactive	inactive	inactive	inactive	inactive				
CC/C=C\C#N	inactive	inactive	inactive	inactive	inactive	inactive	inactive	inactive					
C#CC(O)C(CC)CCCC (centres undefined)	inactive	inactive	inactive	inactive	inactive	inactive	inactive	inactive					
CCCCCC[C@@H](CCC)C(=O)O	inactive	inactive	inactive	inactive	inactive	inactive	inactive	inactive	inactive				
CC(C)(C)N(CCO)CCO	inactive	inactive	inactive	inactive	inactive	inactive	inactive		inactive				
CCCCCCCCN(C)CCCCCCCC	inactive	inactive	inactive	inactive	inactive	inactive	inactive	inactive					
C=C[Si](OC)(OC)OC	inactive	inactive	inactive	inactive	inactive	inactive	inactive	inactive	inactive				
O=Cc1ccccc1[N+](=O)[O-]	inactive	inactive	inactive	inactive	inactive	inactive	inactive						
Cn1cnc2c(=O)[nH]c(N)nc21	inactive	inactive	inactive	inactive	inactive	inactive	inactive	inactive					
Cc1onc(-c2ccccc2)c1-c1ccc(S(N)(=O)=O)cc1	inactive		inactive	inactive	inactive	inactive	inactive						
Cc1ccc(N)cc1[N+](=O)[O-]	inactive		inactive	inactive	inactive	inactive	inactive	inactive	inactive				
CC(C)(C)CC(C)(C)N	inactive		inactive	inactive	inactive	inactive	inactive	inactive	inactive				
C/C=C1\C(=O)C[C@H]2[C@@H]3CCC4=CC(=O)CC[C@]4(C)[C@H]3CC[C@]12C	inactive		inactive	inactive	inactive	inactive							
C1C2OC2C2C1C1CC2C2OC12 (centres undefined)	inactive		inactive	inactive	inactive	inactive		inactive	inactive				
C=CCOCC(O)CS(=O)(=O)O (centres undefined)	inactive	inactive	inactive	inactive	inactive	inactive		inactive					
CCC(C)(C)C1CCC(OC)CC1 (centres undefined)	inactive		inactive	inactive	inactive	inactive		inactive					
CC(C)(O)Cc1ccccc1	inactive		inactive	inactive	inactive	inactive	inactive	inactive	inactive				
Cc1ccccc1Br	inactive	inactive	inactive	inactive	inactive	inactive		inactive					
O=S(=O)(c1cccc2cnccc12)N1CCCNCC1	inactive			inactive	inactive	inactive	inactive	inactive					
C1=C\CC/C=C\CC/C=C\CC/1	inactive	inactive	inactive		inactive	inactive	inactive	inactive					
COC(=O)C1=C(C)NC(C)=C(C(=O)OCC(C)=O)C1c1ccccc1[N+](=O)[O-] (centres undefined)	inactive		23.7 µM (active)	inactive	inactive	inactive	inactive	inactive	9.44 µM (active)				

SMILES	Potency [1]	Potency [2]	Potency [3]	Potency [4]	outcome [5]	outcome [6]	Potency [7]	outcome [8]	Potency [9]	fluorescence, relative to Rose Bengal [5]	fluorescence, % of fluorescein control [6]	fluorescence, % of triamterene [7]	fluorescence, % of fluorescent control [8]
CC(C)=CC(=O)O	inactive		inactive	inactive	inactive	inactive	inactive	inactive	inactive				
O=C(O)c1ccccc1-c1ccc(C(F)(F)F)cc1	inactive		inactive	inactive	inactive	inactive	inactive	inactive					
CCCC=O		inactive	inactive	inactive	inactive	inactive	inactive	inactive	inactive				
O=C(O)Cc1cc(I)c(Oc2cc(I)c(O)c(I)c2)c(I)c1	inactive			inactive	inactive	inactive	inactive	inactive					
CC(=O)c1ccc(C)cc1	inactive		inactive	inactive	inactive	inactive		inactive					
CN(C)C(=O)Nc1ccccc1	inactive		inactive	inactive	inactive	inactive	inactive	inactive					
CCCC(=O)O[C@]1(C(=O)CCl)[C@@H](C)C[C@H]2[C@@H]3CCC4=CC(=O)C=C[C@]4(C)[C@@]3(F)C(=O)C[C@@]21C	inactive		inactive	inactive	inactive	inactive	inactive	inactive	23.7 µM (active)				
C=CC(=O)N1CCOCC1	inactive		inactive		inactive	inactive							
CC1(C)SC(C)(C)SC(C)(C)S1	inactive		inactive	inactive	inactive	inactive	inactive	inactive	inactive				
Nc1[nH]c(=O)ncc1F	inactive		inactive	inactive					inactive	-0.615% [at 18.6 µM]	0.005% [at 18.6 µM]	0.082% [at 18.6 µM]	0.0902% [at 18.6 µM]
CC(C)CCCC(C)CCCC(C)CCCCC(C)CCCC(C)CCCC(C)C (centres undefined)	inactive		inactive	inactive	inactive	inactive	inactive	inactive					
CCCOc1ccccc1-c1nc2n[nH]nc2c(=O)[nH]1	inactive	inactive	inactive	inactive	inactive	inactive		inactive					
C=C(C)C(=O)OCCCCCCCCCCCCCCCCCC	inactive	inactive	inactive							-0.0569% [at 18.6 µM]	-0.0046% [at 18.6 µM]	-0.0754% [at 18.6 µM]	
C1CCCCCCCCCCC1	inactive	inactive	inactive	inactive						-0.0148% [at 18.6 µM]	-0.001% [at 18.6 µM]	-0.115% [at 18.6 µM]	-0.0949% [at 18.6 µM]
C(=C(c1ccccc1)c1ccccc1)c1ccccc1	inactive		inactive	inactive	inactive	inactive	inactive	inactive	30.6 µM (active)				
CN(C)C(=O)C(CCN1CCC(O)(c2ccc(Cl)cc2)CC1)(c1ccccc1)c1ccccc1	inactive			inactive	inactive	inactive		inactive					
NCCNC(=O)c1ccc(Cl)cn1	inactive		inactive	inactive	inactive	inactive	inactive						
CC(CCO)CCCC(C)(C)O (centres undefined)	inactive	inactive	inactive	inactive	inactive	inactive		inactive					
NC(=O)c1c(Cl)cccc1Cl	inactive		inactive	inactive	inactive	inactive	inactive	inactive					
CCN(CC)S(=O)(=O)c1ccc(C(=O)O)cc1	inactive	inactive	inactive	inactive	inactive	inactive	inactive	inactive					
CCCCCCOC(=O)CC(CC(=O)OCCCCCC)(OC(=O)CCC)C(=O)OCCCCCC	inactive	inactive	inactive	inactive	inactive	inactive		inactive					
CCN1CCCC(OC(=O)C(c2ccccc2)c2ccccc2)C1 (centres undefined)	inactive	inactive	inactive	inactive						0.0398% [at 18.6 µM]	0.107% [at 18.6 µM]	0.0169% [at 18.6 µM]	-0.0352% [at 18.6 µM]
CCCc1ccccc1O	inactive		inactive		inactive	inactive	inactive	inactive	27.3 µM (active)				
CNc1ncnc2nc[nH]c12		inactive	inactive	inactive	inactive	inactive	inactive	inactive	2.48 µM (active)				
